# Reference: ChEMBL document CHEMBL4513135, “CO-ADD screening of IQOG CSIS (Spain) compounds”
# Several values for one entry are separate records, joined by “and”; a condition that tells them apart may be missing. Equal values may be shown once. Potency and affinity values are given separately.
# Legend:
# [1] = test system: Staphylococcus aureus; conditions: Concentration 32 ug.mL-1; ASSAY_TEST Inhibition of Bacterial Growth; detection method Absorption (OD600); MEDIA CAMHB; plate type 384well; NBS; CORNING #3640; time 18 hr
# [2] = test system: Escherichia coli; conditions: Concentration 32 ug.mL-1, ASSAY_TEST Inhibition of Bacterial Growth, detection method Absorption (OD600), MEDIA CAMHB, plate type 384well, NBS, CORNING #3640, time 18 hr
smiles,measurement,setting,value
NNC(=O)c1cccnc1 [NICOTINIC ACID HYDRAZIDE],Inhibition,[1],11.6%
same,Inhibition,[2],15.76%
C#CCN(C)Cc1cc2cc(OCc3ccc(OC(=O)N(C)C)c4ncccc34)ccc2n1C,Inhibition,[1],7.52%
same,Inhibition,[2],-14.26%
NNCCCc1c[nH]c2ccccc12.O=C(O)/C=C/C(=O)O,Inhibition,[1],18.22%
same,Inhibition,[2],27.72%
CCOC(=O)c1cc2cc(OC(=O)NC3CCN(Cc4ccccc4)CC3)ccc2[nH]1,Inhibition,[1],20.68%
same,Inhibition,[2],-6.09%
N#Cc1cc(C#N)c(N2C3CCC2CC3)nc1N,Inhibition,[1],-1.36%
same,Inhibition,[2],10.18%
C#CCN1CCc2nc(N)c(C#N)c(-c3ccccc3)c2C1,Inhibition,[2]; 32 ug/mL,-14.9% and -16.29%
COc1cc(C2C(C#N)=C(N)Oc3c2ccc2ccccc32)cc(OC)c1OC (configuration not stated),Inhibition,[1],6.42%
same,Inhibition,[2],8.07%
N#CCC(=O)c1ccccc1,Inhibition,[1],30.68%
same,Inhibition,[2],18.52%
[N-]=[N+]=NCC(=O)c1ccc(Br)cc1,Inhibition,[1],26.38%
same,Inhibition,[2],9.41%
Cc1ccc(C=C(C#N)C#N)cc1,Inhibition,[1],8.41%
same,Inhibition,[2],8.38%
CN1CC=C(c2cccn2C)CC1.Cl,Inhibition,[1],10.31%
same,Inhibition,[2],19.65%
COc1ccc(C=C(C#N)C#N)cc1OC,Inhibition,[1],14.77%
same,Inhibition,[2],13.47%
C#CCN(C)Cc1cc2cc(OC(=O)N(C)C)ccc2n1C,Inhibition,[1],-2.15%
same,Inhibition,[2],-5.14%
C#CCN1CCc2nc3nc(Cl)c(C#N)cc3c(N)c2C1,Inhibition,[1],26.25%
same,Inhibition,[2],-10.74%
Cl.ClCCN1CCCCC1,Inhibition,[1],28.78%
same,Inhibition,[2],20.05%
C#CCN1CCc2nc3nc(OC)c(C#N)cc3c(N)c2C1,Inhibition,[1],26.45%
same,Inhibition,[2],-2.8%
C#CCN1CCc2nc3ncccc3c(N)c2C1.Cl,Inhibition,[1],20.08%
same,Inhibition,[2],-15.24%
CCOC(=O)C1=C(OC)OC(=O)CC1c1ccccc1 (configuration not stated),Inhibition,[1],39.56%
same,Inhibition,[2],-6.33%
OCC(Cc1cnc[nH]1)NCc1ccccc1 (configuration not stated),Inhibition,[1],6.92%
same,Inhibition,[2],2.95%
CN1CC=C(c2cccn2C)CC1,Inhibition,[1],10.32%
same,Inhibition,[2],19%
Cc1ccccc1C=C(C#N)C#N,Inhibition,[1],3.49%
same,Inhibition,[2],0.38%
Nc1c2c(nc3c1C(c1ccccc1)CC(=O)N3)CCCC2 (configuration not stated),Inhibition,[1],28.94%
same,Inhibition,[2],0.15%
Nc1c2c(nc3ccccc13)CCN(Cc1ccccc1)C2,Inhibition,[1],9.97%
same,Inhibition,[2],1.56%
CC1CC(=O)Nc2nc3c(c(N)c21)CCCC3 (configuration not stated),Inhibition,[1],27.94%
same,Inhibition,[2],-10.32%
CCOC(=O)C1=C(C)OC(=O)CC1c1ccccc1 (configuration not stated),Inhibition,[1],23.21%
same,Inhibition,[2],-9.36%
N#CC(C#N)=Cc1ccc(Cl)cc1,Inhibition,[1],7.12%
same,Inhibition,[2],5.89%
CNCc1cn(C)c2ccc(OC)cc12.Cl,Inhibition,[1],14.24%
same,Inhibition,[2],17.26%
O=C(N1[C@H]2CC[C@@H]1C(c1nnn[nH]1)C2)C(F)(F)F (some centres not stated),Inhibition,[1],26.59%
same,Inhibition,[2],-6.69%
NNC(=O)c1cn(Cc2ccccc2)c2ccccc12,Inhibition,[1],1.65%
same,Inhibition,[2],1.53%
Cc1nc(N)c(C#N)cc1C(=O)O,Inhibition,[1],4.41%
same,Inhibition,[2],-9.15%
CCOc1nc2nc(C)c(C(=O)O)cc2c(-c2ccccc2)c1C#N,Inhibition,[1],17.86%
same,Inhibition,[2],-10.47%
COc1ccc2c(c1)cc(C[N+](C)(C)C)n2C.[I-],Inhibition,[1],13.5%
same,Inhibition,[2],12.23%
CN(C)C(=O)Oc1ccc(CCl)c2cccnc12,Inhibition,[1],22.39%
same,Inhibition,[2],-10.05%
Cc1ccc(S(=O)(=O)N2[C@H]3CC[C@@H]2CC3)cc1,Inhibition,[1],28.46%
same,Inhibition,[2],-2.06%
CCOC(=O)C1=C(C)NC(=O)CC1c1ccccc1 (configuration not stated),Inhibition,[1],39.69%
same,Inhibition,[2],-3.27%
C#CCN(C)Cc1cc2cc(OCCCC3CCN(Cc4ccc(OC(=O)N(C)C)c5ncccc45)CC3)ccc2n1C,Inhibition,[1],11.25%
same,Inhibition,[2],-10.82%
O=C(CBr)NCc1ccccc1,Inhibition,[1],46.96%
same,Inhibition,[2],14.62%
Cl.ClCCN1CCCC1,Inhibition,[1],22.74%
same,Inhibition,[2],7.3%
CCOC(=O)c1cn(Cc2ccccc2)c2ccccc12,Inhibition,[1],3.83%
same,Inhibition,[2],-2.16%
